Experimental data published in PubChem BioAssay (EPA / NIEHS).
Activity calls are given as the source filed them. How the source made its calls: active means hit-call score of the fitted dose curve at least 0.9, where 1 is the maximum; inactive means score below 0.9.

Experiments:
[1] = read-out: Interleukin-1 alpha (IL1a), IL1A (gene 3552); assay: BSK_KF3CT_IL1a: BioMAP Diversity Plus: KF3CT Assay for Interleukin-1 alpha (IL1a) Biomarker Activity (AID 2283070); settings: primary human keratinocytes with fibroblasts; actives raise or lower the signal
How it was run: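 Primary skin co-culture (keratinocytes, foreskin fibroblasts), 24 h exposure; ELISA for IL-1a; bidirectional curve fit vs DMSO.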

[2] = read-out: TIMP metallopeptidase inhibitor 2 (TIMP2), TIMP2 (gene 7077); assay: BSK_KF3CT_TIMP2: BioMAP Diversity Plus: KF3CT Assay for TIMP metallopeptidase inhibitor 2 (TIMP2) Biomarker Activity (AID 2283071); settings: primary human keratinocytes with fibroblasts; actives raise or lower the signal
How it was run: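 ELISA readout of TIMP-2 in keratinocyte plus foreskin fibroblast co-cultures (human skin primary cells), 24 h post-dose. Gain or loss of signal fitted relative to DMSO.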

[3] = read-out: Transforming growth factor beta 1 (TGFb1), TGFB1 (gene 7040); assay: BSK_KF3CT_TGFb1: BioMAP Diversity Plus: KF3CT Assay for Transforming growth factor beta 1 (TGFb1) Biomarker Activity (AID 2283072); settings: primary human keratinocytes with fibroblasts; actives raise or lower the signal
How it was run: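 Read-out: ELISA for TGF-b1 in keratinocyte/foreskin fibroblast human skin co-culture, 24 h after dosing; bidirectional curve fit vs DMSO baseline; gain or loss of signal scored.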

[4] = read-out: C-C motif chemokine 2 (Homo sapiens) (UniProt P13500); assay: BSK_KF3CT_MCP1: BioMAP Diversity Plus: KF3CT Assay for Monocyte Chemoattractant Protein 1 (MCP1/CCL2) Biomarker Activity (AID 2283073); settings: primary human keratinocytes with fibroblasts; actives raise or lower the signal
How it was run: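 ELISA read-out of MCP-1, 24 h post-dose, in primary human skin keratinocytes co-cultured with fibroblasts. Parallel SRB staining monitors cytotoxicity; changes fitted both directions relative to DMSO.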

[5] = read-out: Matrix Metallopeptidase 9 (MMP9), MMP9 (gene 4318); assay: BSK_KF3CT_MMP9: BioMAP Diversity Plus: KF3CT Assay for Matrix Metallopeptidase 9 (MMP9) Biomarker Activity (AID 2283074); settings: primary human keratinocytes with fibroblasts; actives raise or lower the signal
How it was run: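 ELISA read-out of MMP-9 at 24 h post-dosing in a co-culture of human skin keratinocytes and foreskin fibroblasts. Gain or loss of signal was fitted in both directions against DMSO.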

CD40, CD40 (gene 958) = assay: BSK_LPS_CD40: BioMAP Diversity Plus: LPS Assay for CD40 Biomarker Activity (AID 2283076); settings: primary human HUVEC with PBMC; actives raise or lower the signal
How it was run: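 In the LPS system of human endothelial cells with peripheral blood mononuclear cells, CD40 levels were read by ELISA 24 h post-treatment. Signal changes in either direction were fitted against the DMSO baseline, with parallel SRB protein staining.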

[6] = read-out: E-selectin (Homo sapiens) (UniProt P16581); assay: BSK_LPS_Eselectin: BioMAP Diversity Plus: LPS Assay for Eselectin Biomarker Activity (AID 2283077); settings: primary human HUVEC with PBMC; actives raise or lower the signal
How it was run: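 E-selectin ELISA on LPS-stimulated endothelial cell/PBMC co-cultures, read 24 h post-treatment; gains and losses fitted against DMSO. Parallel SRB staining (0.1% SRB after 10% TCA fixation, 560 nm) flags overt cytotoxicity.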

[7] = BSK_LPS_SRB: Viability Assessment in the BioMAP Diversity Plus: LPS Assay (AID 2283079); settings: primary human HUVEC with PBMC;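 further: total protein by sulforhodamine B absorbance as a cytotoxicity measure; measured one day after compound addition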
How it was run: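 SRB viability endpoint: cells fixed with 10% TCA, stained with 0.1% SRB, read at 560 nm, 24 h post-dose. HUVEC/PBMC co-culture; signal change in either direction scored relative to DMSO.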

[8] = read-out: Interleukin-1 alpha (IL1a), IL1A (gene 3552); assay: BSK_LPS_IL1a: BioMAP Diversity Plus: LPS Assay for Interleukin-1 alpha (IL1a) Biomarker Activity (AID 2283080); settings: primary human HUVEC with PBMC; actives raise or lower the signal
How it was run: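 Readout is IL-1a level by ELISA, 24 h post-dose, fitted as gain or loss relative to DMSO. System: LPS-activated human primary co-culture of vascular endothelium and peripheral blood mononuclear cells, with parallel SRB total-protein cytotoxicity.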

[9] = read-out: Monocyte Chemoattractant Protein-1 (MCP1), CCL2 (gene 6347); assay: BSK_LPS_MCP1: BioMAP Diversity Plus: LPS Assay for Monocyte Chemoattractant Protein-1 (MCP1) Biomarker Activity (AID 2283081); settings: primary human HUVEC with PBMC; actives raise or lower the signal
How it was run: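 Secreted MCP-1 read by ELISA at 24 h post-dosing in an LPS-activated co-culture of endothelial cells with peripheral blood mononuclear cells. Fits run in both directions, DMSO as baseline; parallel SRB staining tracks overt cytotoxicity.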

[10] = BSK_LPS_PGE2: BioMAP Diversity Plus: LPS Assay for Prostaglandin E2 (PGE2) Biomarker Activity (AID 2283082); settings: primary human HUVEC with PBMC; actives raise or lower the signal
How it was run: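 ELISA read-out of PGE2 from human umbilical vein endothelial cells co-cultured with peripheral blood mononuclear cells under LPS, 24 h post-dose. Gain or loss of signal scored relative to DMSO baseline.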

[11] = read-out: Macrophage colony-stimulating factor (MCSF), CSF1 (gene 1435); assay: BSK_LPS_MCSF: BioMAP Diversity Plus: LPS Assay for Macrophage colony-stimulating factor (MCSF) Biomarker Activity (AID 2283083); settings: primary human HUVEC with PBMC; actives raise or lower the signal
How it was run: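 Bidirectional fitting against DMSO was applied to M-CSF levels read by ELISA at 24 h post-dose. The system pairs human umbilical vein endothelium with peripheral blood mononuclear cells; parallel SRB staining tracked cytotoxicity.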

[12] = read-out: Tumor necrosis factor (Homo sapiens) (UniProt P01375); assay: BSK_LPS_TNFa: BioMAP Diversity Plus: LPS Assay for Tumour Necrosis Factor alpha (TNFa) Biomarker Activity (AID 2283085); settings: primary human HUVEC with PBMC; actives raise or lower the signal
How it was run: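 HUVEC/PBMC co-culture, LPS-stimulated; 24 h post-dose; TNFa by ELISA; gain or loss of signal fitted bidirectionally vs DMSO baseline.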

[13] = read-out: Vascular cell adhesion molecule 1 (VCAM1), VCAM1 (gene 7412); assay: BSK_LPS_VCAM1: BioMAP Diversity Plus: LPS Assay for Vascular cell adhesion molecule 1 (VCAM1) Biomarker Activity (AID 2283086); settings: primary human HUVEC with PBMC; actives raise or lower the signal
How it was run: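 ELISA read-out of VCAM-1 at 24 h post-dosing in an LPS-driven HUVEC/PBMC primary human co-culture; gain or loss of signal fitted bidirectionally against DMSO baseline. Cytotoxicity tracked in parallel cultures by SRB total-protein staining.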

CD38, CD38 (gene 952) = assay: BSK_SAg_CD38: BioMAP Diversity Plus: SAg Assay for CD38 Biomarker Activity (AID 2283087); settings: primary human HUVEC with PBMC; actives raise or lower the signal
How it was run: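 Measures CD38 on a human endothelial/PBMC co-culture driven by SEB and TSST-1, 24 h after compound exposure, using ELISA with fluorescence detection; DMSO defines baseline for bidirectional curve fitting.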

CD69, CD69 (gene 969) = assay: BSK_SAg_CD69: BioMAP Diversity Plus: SAg Assay for CD69 Biomarker Activity (AID 2283089); settings: primary human HUVEC with PBMC; actives raise or lower the signal
How it was run: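 ELISA, fluorescence read-out: CD69 on human umbilical vein endothelial cell + PBMC co-culture, 24 h post-dosing. Gain or loss of signal fitted bidirectionally against DMSO baseline.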

Measured: outcome

Chain of E-selectin (Homo sapiens) (P16581 whole entry, looked up): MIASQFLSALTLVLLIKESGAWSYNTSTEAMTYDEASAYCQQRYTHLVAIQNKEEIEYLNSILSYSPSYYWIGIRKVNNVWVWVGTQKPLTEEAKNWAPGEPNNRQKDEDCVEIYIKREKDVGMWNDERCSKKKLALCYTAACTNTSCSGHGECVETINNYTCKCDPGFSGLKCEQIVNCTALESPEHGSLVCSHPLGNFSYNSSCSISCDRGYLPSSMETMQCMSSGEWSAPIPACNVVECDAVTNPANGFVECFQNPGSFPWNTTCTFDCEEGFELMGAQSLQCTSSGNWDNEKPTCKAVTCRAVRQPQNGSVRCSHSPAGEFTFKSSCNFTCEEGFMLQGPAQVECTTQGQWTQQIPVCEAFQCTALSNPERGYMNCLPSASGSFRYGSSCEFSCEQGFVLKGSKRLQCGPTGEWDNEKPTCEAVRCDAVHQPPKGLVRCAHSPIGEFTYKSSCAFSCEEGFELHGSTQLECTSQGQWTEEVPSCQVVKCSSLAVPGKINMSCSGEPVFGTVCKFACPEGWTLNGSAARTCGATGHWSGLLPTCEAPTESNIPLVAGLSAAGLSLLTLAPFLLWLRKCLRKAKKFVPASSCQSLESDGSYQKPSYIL
Chain of Tumor necrosis factor (Homo sapiens) (P01375 whole entry, looked up): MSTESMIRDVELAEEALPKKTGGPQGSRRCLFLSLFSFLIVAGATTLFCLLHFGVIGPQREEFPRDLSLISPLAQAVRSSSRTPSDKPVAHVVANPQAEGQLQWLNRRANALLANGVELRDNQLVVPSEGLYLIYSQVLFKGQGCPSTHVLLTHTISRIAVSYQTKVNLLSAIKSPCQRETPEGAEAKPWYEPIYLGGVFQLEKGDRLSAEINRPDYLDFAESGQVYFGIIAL

CC1=CC=C(C(C)C)CC1
inactive: all assays above

C=CC(=O)OCCCCCCCC(C)C
inactive: all assays above

CCCCCCCO
inactive: all assays above

CCCCCCOC(=O)CCCCC(=O)OCCCCCC
inactive: all assays above
